Reference: PubChem BioAssay (NCI)
This is part of a sample that, as a whole, favours compounds with a hit. Of some 79,000 tested, about 15% had one in any assay. Values without a mark were called inactive. The source made the active and inactive calls. No stated cut-off is given here; in the data, active means growth inhibition above about 70%; inactive means the rest.

Columns and labels:
[1] = NCI Yeast Anticancer Drug Screen. Data for the rad50 strain (AID 155);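 further: 0% = growth of vehicle-only cultures of the same strain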; details: S. cerevisiae rad50 strain growth inhibition; at 50.0 µM; active compounds read high
How it was run: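 Yeast carrying a defined DNA repair defect were exposed to test compounds, and growth was compared with vehicle-treated controls to give percent inhibition.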

[2] = NCI Yeast Anticancer Drug Screen. Data for the mec2-1 strain (AID 157); details: S. cerevisiae mec2-1 strain, at 50.0 µM, active compounds read high
How it was run: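 Readout is yeast growth inhibition, normalised to vehicle-treated controls, in the mec2-1 strain exposed to compound.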

[3] = NCI Yeast Anticancer Drug Screen. Data for the sgs1 mgt1 strain (AID 161);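 further: 0% = growth of cultures given vehicle only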; details: S. cerevisiae sgs1 mgt1 strain, at 50.0 µM, active compounds read high
How it was run: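 Percent growth inhibition was derived by comparing compound-exposed mutant yeast with vehicle-exposed cultures. The strain carries alterations in DNA damage repair.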

[4] = NCI Yeast Anticancer Drug Screen. Data for the cln2 rad14 strain (AID 165);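 further: 0% = growth equal to vehicle treated cultures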; details: S. cerevisiae cln2 rad14 strain, at 50.0 µM, active compounds read high
How it was run: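 Relative to vehicle controls, growth inhibition of compound-treated cln2 rad14 yeast was recorded.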

[5] = NCI Yeast Anticancer Drug Screen. Data for the bub3 strain (AID 167); details: S. cerevisiae bub3 mutant strain, at 50.0 µM, active compounds read high
How it was run: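 Compounds were applied to a genetically altered yeast strain carrying a cell-cycle control defect. Growth inhibition was scored against vehicle-treated controls.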

[6] = NCI Yeast Anticancer Drug Screen. Data for the mlh1 rad18 strain (AID 175); details: S. cerevisiae mlh1 rad18 strain growth inhibition; at 50.0 µM; active compounds read high
How it was run: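 Test agents were incubated with a yeast strain of defined genotype (DNA damage repair defect). Inhibition of growth was derived by comparison with vehicle-exposed cultures.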

Structure (SMILES) | growth inhibition [1] | growth inhibition [2] | growth inhibition [3] | growth inhibition [4] | growth inhibition [5] | growth inhibition [6]
COc1ccc2c(c1)CC(CN1CCC3(CC1)C(=O)N(C)CN3c1ccccc1)O2 (centres undefined) | -24.6% | 0.95% | -19.7% | -27.4% | 0.45% | -9.8%
CC(C)(O)[C@H]1[C@@H]2OC(=O)[C@H]1[C@]1(O)C[C@H]3OC34C(=O)O[C@H]2[C@@]41C (some centres undefined) (tested in a mixture with another compound) | 1.05% | -12.8% | 19.6% | -9.25% | -12.4% | -65.3%
CC(C)NC(=O)N1C2C3CCC(C)(OC3(C)C)C21 (centres undefined) | -16.5% | -21.4% | 3.7% | -9.35% | -14.9% | -12.2%
CCCCS(=O)CCC(N)P(=O)(O)O (centres undefined) | -50.6% | -54% | -52.8% | -9.9% | 1% | -38.2%
Cc1ccc(O)cc1Cl | -17.8% | -39% | -20.6% | -7.65% | -31.9% | 1.75%
Cc1cc(Cl)ccc1O | -1.2% | -14.8% | -0.3% | 0.5% | -3.1% | -1.7%
O=C(O)CCC(=O)CCl | 7% | 1.35% | 1.2% | -12.6% | 0.9% | 1%
Cl.[O-]c1cccc2cccnc12.[O-]c1cccc2cccnc12.[O-]c1cccc2cccnc12.[O-]c1cccc2cccnc12.[Ti+4] | 89.8% (active) | 92.8% (active) | 92.8% (active) | 91.3% (active) | 92% (active) | 84.6% (active)
O=C(Oc1cc(Cl)c(S(=O)(=O)F)cc1Cl)c1ccc([N+](=O)[O-])cc1 | 78.2% (active) | 86% (active) | 90.2% (active) | 64.8% | 73.5% (active) | 89.9% (active)
c1ccc(C2(N3CCOCC3)CSC2)cc1 | -6.05% | -4.8% | 1.15% | -16.9% | -44.6% | -6.75%
CCc1c2c(c(C)n1C)C(c1ccccc1)=NCC(=O)N2 | 8.1% | 21.1% | 21.7% | -7.1% | 13.4% | 3%
CC1(C)N=C(N)N=C(N)N1c1ccc(CCC(=O)Nc2cccc(S(=O)(=O)F)c2)c(Cl)c1 | 57.7% | 82.4% (active) | 68% | -3.05% | -31.9% | 8.05%
CCCCOP(=O)(O)SP(=O)(O)OCCCC | -13.8% | 17.1% | 10.6% | 20.9% | 2.3% | -3%
Nc1cccnc1 | -29.1% | -35.5% | 23.8% | -1.55% | -23.6% | -5.65%
O=c1[nH]cc(N=Cc2ccccc2F)c(=O)[nH]1.[Cl][Pt][Cl] | 20.6% | 6.15% | 24.7% | 26.9% | -0.2% | 8.95%
C1=CC2CCC1C2 | 15.5% | 3.75% | -7.1% | -52% | -5.65% | 7.85%
N.N.N.N.N.[Co+3].[I-].[N-]=[N+]=[N-] | -0.25% | 32.8% | -25.4% | 20.4% | -6.05% | -9.05%
Cc1cccc(NC2=NCCO2)c1Cl | -20.4% | -25.8% | -11% | 24.9% | -9.3% | -27.3%
CCCCCCCBr | -21.5% | 9% | 3.1% | 0.6% | -5.45% | 15.3%
C(=NCCN=CC1CCCC[N-]1)C1CCCC[N-]1.[Cu+2].[O-][Cl+3]([O-])([O-])O (centres undefined) | 79.8% (active) | 71% (active) | 44.5% | 90% (active) | 69.5% | 82.7% (active)

Structure (SMILES) | growth inhibition [1] | growth inhibition [2] | growth inhibition [3] | growth inhibition [4] | growth inhibition [5] | growth inhibition [6]
COC(c1ccccc1)(c1ccccc1)C1C(c2ccccc2)N1C1CCCCC1 (centres undefined) | 46.1% | -5.3% | 43.5% | -1.3% | -5.1% | 22.8%
ClCCN(CCCl)c1cc(Cl)ccc1Oc1ccccc1 | -35.8% | -4.3% | 1.25% | -42% | 18.9% | -1.55%
O=C(O)[C@H](O)[C@@H](O)C(=O)O.[Pb] | 7.05% | -4.35% | -2.9% | -36.9% | 6.85% | -9.2%
O=C(C/C(=N/O)C(=O)NC1=C(Cl)C(=O)c2ccccc2C1=O)CC(c1ccccc1)c1c(O)c2ccccc2oc1=O (centres undefined) | 39.5% | 81.1% (active) | 82.5% (active) | 76.8% (active) | 84.7% (active) | 87.6% (active)
C[CH2][Pb]([CH2]C)([CH2]C)[N]1C(=O)c2c(Cl)c(Cl)c(Cl)c(Cl)c2C1=O | 67.7% | 34.5% | 93.1% (active) | 25.4% | 33.8% | 78.3% (active)
Cc1cc(C)c(CCN(C)C)c(C)c1C | 8.7% | 0.65% | 4.95% | 1.75% | 1% | 23.4%
Nc1ccn(C2OC(COP(=O)(O)Oc3ccccc3)C(O)C2O)c(=O)n1 (centres undefined) | 11.1% | -11.8% | 17.8% | 4% | 5.2% | 11.3%
CCC(=O)OC1(c2ccccc2)CCN(C/C=C/c2cccc3ccccc23)CC1 | 86.3% (active) | 76.2% (active) | 89% (active) | 62.8% | 83% (active) | 87.2% (active)
Nc1ccc(C(=O)O)c([As](O)O)c1 | -6.95% | 8.55% | -1% | 4.35% | -4.3% | 0.65%
O=c1oc2ccccc2c(O)c1C(c1ccc2c(c1)OCO2)c1c(O)c2ccccc2oc1=O | -5.8% | -4.75% | 34.7% | 7% | 3.65% | 28.4%
CCC1(C/C=C/Cl)C(=O)NC(=O)NC1=O | 7.65% | -3.5% | -29.5% | -38.5% | 6.45% | -29.1%
CN(/N=C/c1ccnc2ccccc12)c1c([N+](=O)[O-])cc([N+](=O)[O-])cc1[N+](=O)[O-] | -0.25% | -4.65% | -18.8% | 18.9% | -10% | -8.4%
CC(=O)Nc1cccc([As]=O)c1 (centres undefined) | 11.5% | 2.75% | 9.95% | 7.6% | -10.8% | 19.1%
COc1cc2cc(c1Cl)N(C)C(=O)CC(OC(=O)C(C)C)C1(C)OC1C(C)C1CC(O)(NC(=O)O1)C(OC)/C=C/C=C(C)C2 (centres undefined) | -15.9% | -9.9% | -19.4% | -22.8% | -21.2% | -3.7%
N#CCCO | -7.35% | 5.05% | 0.55% | -6.9% | -3.7% | -6.2%
C(=C\C1CC2CCCN2O1)/c1ccccc1 (centres undefined) | 39.9% | -20.5% | 15.2% | -23.4% | 2.45% | 11.2%
NC(N)=N/N=C1\C(=O)N(c2cccc([N+](=O)[O-])c2)C(=O)C1C(=O)Nc1cccc([N+](=O)[O-])c1 (centres undefined) | -17.9% | -22.4% | -17.1% | -29.6% | 1.4% | -14.5%
CCN(c1ccccc1)P(I)(c1ccccc1)(c1ccccc1)c1ccccc1 | 98.7% (active) | 99.5% (active) | 99.3% (active) | 98.6% (active) | 98.2% (active) | 99% (active)
CC(Oc1ccc(-c2ccccc2)cc1)C(=O)O (centres undefined) | -14.8% | -1.25% | -9.25% | -4.8% | -13.1% | -23.4%
